For 21 compounds, growth inhibition results are on record in PubChem BioAssay (NCI).

Compounds without any hit were thinned out: in the full panel of roughly 79,000, 15% have a hit. A number with no mark means an inactive call. Active and inactive are the calls of the source. No stated cut-off is given here; in the data, active means growth inhibition above about 70%; inactive means the rest. Where a SMILES comes first, the peptide text is derived from it. The star is where a group is joined. Cbz = O=C(OCc1ccccc1)*; Bn = c1ccc(C*)cc1

A short description of experiment [1]: NCI Yeast Anticancer Drug Screen. Data for the rad50 strain (AID 155).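 Further: 0% = growth of vehicle-only cultures of the same strain.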 To be noted: S. cerevisiae rad50 strain growth inhibition; at 50.0 µM; hits give high values. An outline of the steps:
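Yeast carrying a defined DNA repair defect were exposed to test compounds, and growth was compared with vehicle-treated controls to give percent inhibition.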

A short description of experiment [2]: NCI Yeast Anticancer Drug Screen. Data for the mec2-1 strain (AID 157). To be noted: S. cerevisiae mec2-1 strain, at 50.0 µM, hits give high values. An outline of the steps: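 Growth inhibition is read against vehicle-treated controls after compound exposure of the mec2-1 yeast strain, which is defective in DNA damage repair or cell cycle control.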
Experiment [3] in a line: NCI Yeast Anticancer Drug Screen. Data for the sgs1 mgt1 strain (AID 161).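 Further: 0% = growth of cultures given vehicle only.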 Particulars: S. cerevisiae sgs1 mgt1 strain, at 50.0 µM, hits give high values. Summed up:
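This yeast growth screen uses a strain with defined DNA-repair lesions; compound-treated growth is compared with vehicle-treated growth.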

Experiment [4] can be described thus: NCI Yeast Anticancer Drug Screen. Data for the cln2 rad14 strain (AID 165).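 Further: 0% = growth equal to vehicle treated cultures.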 To be noted: S. cerevisiae cln2 rad14 strain, at 50.0 µM, hits give high values. An outline of the steps:
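Growth inhibition, relative to vehicle-treated controls, is the read-out. The test organism is a yeast strain with defined genetic alterations, cln2 rad14.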

The nature of experiment [5]: NCI Yeast Anticancer Drug Screen. Data for the bub3 strain (AID 167). To be noted: S. cerevisiae bub3 mutant strain, at 50.0 µM, hits give high values. An outline of the steps: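 Compounds were applied to a genetically altered yeast strain carrying a cell-cycle control defect. Growth inhibition was scored against vehicle-treated controls.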
Experiment [6] can be described thus: NCI Yeast Anticancer Drug Screen. Data for the mlh1 rad18 strain (AID 175). Particulars: S. cerevisiae mlh1 rad18 strain growth inhibition; at 50.0 µM; hits give high values. Summed up:
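Cells of a genetically altered yeast strain, deficient in DNA damage repair, were treated with compound. Their growth was then compared with that of vehicle-treated cultures to give inhibition.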

For the compound `CCOC(=O)c1c(N2CCCC2)ncn(Cc2ccccc2)c1=S`, the growth inhibition in experiment [1] is 0.7%; in experiment [2], 12.4%; in experiment [3], 3.9%; in experiment [4], -7.75%; in experiment [5] it was 8.3%; in experiment [6], -5%.
As for `CCCCCCCCCCCCS(=O)(=O)CC(=O)O`, the growth inhibition in experiment [1] was -8.65%; in experiment [2] it was 7.9%; in experiment [3], 8.15%; in experiment [4], -84.2%; in experiment [5], 29.4%; in experiment [6] it was 9.05%.
Regarding `CC12CCC/C(=N\NC(N)=S)C1C(=O)NC(=O)C2` (stereo unspecified), the growth inhibition is -6.8% in experiment [1]; 2.65% in experiment [2]; -2.6% in experiment [3]; 33% in experiment [4]; 12.4% in experiment [5]; 7.15% in experiment [6].
For the compound `CNS(=O)(=O)c1ccc(C)cc1`, the growth inhibition in experiment [1] is 2.15%; in experiment [2], -6%; in experiment [3], 0.6%; in experiment [4], 3.25%; in experiment [5], 0.45%; in experiment [6], 0.35%.
Take `O=c1c2c([nH]n1-c1ccccc1)-c1ccccc1CS2`: the growth inhibition was 40.2% in experiment [1]; 15.9% in experiment [2]; 37.8% in experiment [3]; 9.55% in experiment [4]; 40.6% in experiment [5]; 28.9% in experiment [6].
As to `CC(C)C(NC(=O)C(CSCc1ccccc1)NC(=O)OCc1ccccc1)C(=O)O` (stereo unspecified) (Cbz-Cys(Bn)-Val-OH; configuration not given here), the growth inhibition in experiment [1] is 24.1%; in experiment [2], -2.4%; in experiment [3] it was 13.4%; in experiment [4], 28.1%; in experiment [5], -2.1%; in experiment [6], 21.1%.
Consider `Nc1ccc(Cl)cc1C(=O)Oc1ccccn1`, for which the growth inhibition in experiment [1] is 6.9%; in experiment [2], -0.65%; in experiment [3], -6.25%; in experiment [4], -0.4%; in experiment [5], -5.5%; in experiment [6], -0.7%.
Take `CCOC1(c2ccccc2)c2ccccc2Sc2ccccc21`: the growth inhibition in experiment [1] is -12.5%; in experiment [2] it was 12.7%; in experiment [3], 5.5%; in experiment [4], -6.1%; in experiment [5], 14.4%; in experiment [6] it was 16.3%.
`O=C(O)C12CCCC(CCC1)C2`: the growth inhibition in experiment [1] is -2.2%; in experiment [2], 1.05%; in experiment [3], -3.8%; in experiment [4], -4.35%; in experiment [5], -0.2%; in experiment [6], -0.55%.
For the compound `O=C(O)C(=O)Cc1ccc(Br)cc1[N+](=O)[O-]`, the growth inhibition is 5.45% in experiment [1]; -6.6% in experiment [2]; 1.8% in experiment [3]; -3% in experiment [4]; 1.45% in experiment [5]; 12.2% in experiment [6].
On to `O=c1[nH]nc(-c2ccc(Cl)cc2)c2cc(Cl)c(Cl)cc12`, for which the growth inhibition in experiment [1] was -6.45%; in experiment [2], -11.3%; in experiment [3] it was -10.7%; in experiment [4], -57.9%; in experiment [5] it was -5.2%; in experiment [6], -20.7%.
`O=C1C(Cl)=C(N(C(=O)c2ccccc2)C(=O)c2ccccc2)C(=O)c2ccccc21`: the growth inhibition was 6.6% in experiment [1]; -3.7% in experiment [2]; 83.2% (active) in experiment [3]; 74% (active) in experiment [4]; 86% (active) in experiment [5]; -51.6% in experiment [6].
For the compound `CC(=O)/C=C\c1cc(C)ccc1O`, the growth inhibition in experiment [1] is 27.3%; in experiment [2], 22.1%; in experiment [3], 9.3%; in experiment [4], -35.7%; in experiment [5], 8.25%; in experiment [6], 12.6%.
As for `C=C(C)C(C)(C)/C(C)=N\Nc1ccc([N+](=O)[O-])cc1[N+](=O)[O-]`, the growth inhibition in experiment [1] was -0.15%; in experiment [2], -7.6%; in experiment [3] it was 6.2%; in experiment [4], -23.5%; in experiment [5], -0.15%; in experiment [6], -8.75%.
In the case of `COc1cc(CC2c3cc(OC)c(OC)cc3CCN2C)ccc1O` (stereo unspecified), the growth inhibition is -22.3% in experiment [1]; -17.9% in experiment [2]; -5.75% in experiment [3]; -9.2% in experiment [4]; -15.6% in experiment [5]; -3.35% in experiment [6].
For the compound `Cc1ccc(S(=O)(=O)NC2C(=O)c3ccccc3C(=O)C2n2cnc3ccccc32)cc1` (stereo unspecified), the growth inhibition is 14.3% in experiment [1]; 1.8% in experiment [2]; -10.9% in experiment [3]; -16.9% in experiment [4]; -14.9% in experiment [5]; -28.8% in experiment [6].
For `COc1ccc(C(=O)c2c(C(=O)O)ccc3ccccc23)cc1`, the growth inhibition in experiment [1] is 9.55%; in experiment [2], 2.25%; in experiment [3] it was 11.3%; in experiment [4], -39.3%; in experiment [5], 6.75%; in experiment [6], -21.5%.
`Cc1cc(C)c(NC(=O)C(C)(C)C)c(C)c1`: the growth inhibition in experiment [1] was -7.15%; in experiment [2], -12.9%; in experiment [3], -17.7%; in experiment [4] it was -48.9%; in experiment [5], 10.2%; in experiment [6] it was -2.2%.
Take `Cc1sc2ccnc(C)c2c1S(=O)(=O)O`: the growth inhibition is 5.3% in experiment [1]; 9.95% in experiment [2]; -9.95% in experiment [3]; -3.5% in experiment [4]; 15.2% in experiment [5]; -12.4% in experiment [6].
Regarding `CCOC(=O)C(=CNc1cc(OC)cc2cccnc12)C(=O)OCC`, the growth inhibition in experiment [1] was -12.8%; in experiment [2], 4.1%; in experiment [3], 0.15%; in experiment [4], 18.8%; in experiment [5], 16.1%; in experiment [6] it was -11.4%.
Consider `CCC(C(O)c1ccc(Cl)cc1)[N+](=O)[O-]` (stereo unspecified), for which the growth inhibition was 29.9% in experiment [1]; 21.7% in experiment [2]; 35.9% in experiment [3]; 3.05% in experiment [4]; 4.65% in experiment [5]; 43.7% in experiment [6].
